The values below come from PubChem BioAssay AID1986 (Sanford-Burnham Center for Chemical Genomics, 2009).

The test in a line: cell-free HIV fusion peptide-binding blockers – biochemical, uHTS, fluorescence dequenching, primary screen (AID 1986). Conditions: 30 min, stronger effect = higher value.
[1] abbreviates: measured here: repeat confirmation average inhibition, at 18.6 µM.

The campaign covered roughly 290,000 compounds. About 890 (0.31%) were called active. The sample holds actives, similar compounds and a random draw of the others, so the mix is not that of the screen. Rule as the data show it: active = inhibition mostly above about 52% (no sharp cut-off); inactive = mostly below about 76%.

As usually defined, the inhibition is the drop in the measured response relative to a control, in per cent. Consider `COc1ccc(CCC(=O)Nc2ccccc2C(F)(F)F)cc1`, for which, where the note is “at 20 µM”, the inhibition was 0% (inactive). Still for that read-out and setting: with `COc1ccc2nc(N/C(=N/S(=O)(=O)c3cccs3)c3ccccc3Cl)sc2c1` the figure was 30.6% (inactive). Still for that read-out and setting: with `O=C(NN=C1CCN(Cc2ccccc2)CC1)c1ccccc1O` the figure was 3.9% (inactive); with `Cc1cccc(C)c1Nc1nnc(SCC(=O)c2ccc3c(c2)NC(=O)CO3)s1`, 0.2% (inactive). The same measure, in the same setting: the result for `CCCOc1cccc(C(=O)N/N=C/c2ccoc2)c1` reads 0.4% (inactive); that for `Clc1ccc(Cn2c(/C=C/c3ccco3)nc3ccccc32)cc1`, 58.4% (active); that for `CCOC(=O)c1c(C)n(C)c2c(C)cc(O)c(OC(=O)CC)c12`, 1.5% (inactive). In the case of `CCCN(CCC)S(=O)(=O)c1ccc(C(=O)OCCN2C(=O)c3cccc4c(N5CCOCC5)ccc(c34)C2=O)cc1`, the inhibition (at 20 µM) was 63.4% (active). On the same count and under the same terms, the result for `O=C(O)c1c(Cl)c(Cl)c(Cl)c(Cl)c1C(=O)N1CCOCC1` reads 4.1% (inactive); that for `Cc1cc(C)c2nc(-c3cccnc3)cc(C(=O)Nc3ccc(S(=O)(=O)Nc4onc(C)c4C)cc3)c2c1`, 57% (active); that for `Cc1cnc(C(=O)OCc2csc(CC(=O)Nc3ccccc3C)n2)cn1`, 1.8% (inactive).

`CCCCNC(=O)Oc1cc(CCl)on1`: the inhibition (at 20 µM) is 0.1% (inactive).

`CC(C)CC1=C/C(=C/c2ccc(-c3ccccc3)o2)C(=O)O1`: the inhibition (at 20 µM) was 51.7% (active).

Consider `Cc1ccn2c(Nc3ccccc3)c(-c3ccccn3)nc2c1`, for which the inhibition (at 20 µM) was -2.6% (inactive). On the same count and under the same terms, with `O=C(Nc1nnc(C2CC2)s1)C1CC(=O)N(c2ccc3c(c2)OCCO3)C1` (stereo not given) the figure was 16.4% (inactive). The same measure, in the same setting: with `CCCOc1cccc(C(=O)N(Cc2ccc(OC)c(OC)c2)C2CCS(=O)(=O)C2)c1` (stereo not given) the figure was 1% (inactive).

On to `COc1ccc([N+](=O)[O-])cc1NC(=O)COC(C)=O`, for which the inhibition (at 20 µM) is -1.8% (inactive).

Turning to `CC1=CC2=NC(=O)/C(=C\c3cc(C)n(-c4cccc(Cl)c4)c3C)C(=N)N2O1`, the inhibition (at 20 µM) was 0.2% (inactive). `COc1ccc(/C=c2\sc3nc(-c4ccccc4OC)nn3c2=O)c(OC)c1`: where the note is “at 20 µM”, the inhibition is 11.2% (inactive).

For `N#C/C(=C\c1ccc(N2CCOCC2)o1)C(=O)NC1CCCCC1`, the inhibition (at 20 µM) is 66.5% (active) and the inhibition under setting [1] amounted to 55.2%. In the case of `O=C1NC(=Nc2ccc3ccccc3c2)S/C1=C/c1ccco1`, the inhibition (at 20 µM) was 54.8% (active). Take `O=c1c2ccccc2c(/C=N/NS(=O)(=O)c2ccccc2)c(O)n1-c1ccccn1`: the inhibition was 109% (active) (at 20 µM) and 78.3% under setting [1]. Turning to `O=C(N/N=C/c1cc2c(cc1Br)OCO2)c1cc2ccccc2o1`, where the note is “at 20 µM”, the inhibition was -0.4% (inactive). As to `COc1ccc(OC)c(-c2c3cc(O)c(=O)cc-3oc3cc(O)c(O)cc23)c1`, the inhibition (at 20 µM) was 122% (active).

Take `COc1ccc(NC(=S)N(Cc2cccnc2)Cc2ccco2)cc1`: where the note is “at 20 µM”, the inhibition is -0.6% (inactive). Same read-out and setting: the result for `CSc1ccc(S(=O)(=O)N2CCC(C(=O)NCC3CCCO3)CC2)cc1` (stereo not given) reads -1.2% (inactive). As for `Cc1cccc(C2=N/C(=C\c3cccs3)C(=O)O2)c1`, the inhibition (at 20 µM) is 4.7% (inactive). Still for that read-out and setting: with `O=Cc1cn(CCC(=O)O)nc1-c1cccc(Br)c1` the figure was 1.1% (inactive); with `O=C(CSc1nc2scc(-c3ccco3)c2c(=O)n1-c1ccccc1)N1CCOCC1`, 4.2% (inactive). With `CC(C)(C)c1ccc(C(=O)Nc2sc3c(c2C(=O)O)CCC3)cc1`, the inhibition (at 20 µM) is 50.9% (active). The same measure, in the same setting: the result for `CCOc1ccc(Br)cc1S(=O)(=O)NCCN(C)C` reads 2% (inactive). On the same count and under the same terms, with `COc1ccc(NC(=O)c2ccccc2NS(=O)(=O)c2ccc(C)cc2)c([N+](=O)[O-])c1` the figure was 1.8% (inactive). With `COCCCn1c(=O)/c(=C\c2cccc(OC)c2OC)s/c1=C(/C#N)C(=O)Nc1ccc(C(=O)O)cc1`, the inhibition by setting is: (at 20 µM) 54.1% (inactive); under setting [1], 33.7%. As for `Cn1cc(/C=N/NC(=O)c2cc3cc(Br)ccc3o2)c2ccccc21`, under “at 20 µM”, the inhibition was 4.4% (inactive). As for `CCOC(=O)c1ccc2c(c1)C1C=CCC1C(C(=O)O)N2` (stereo not given), the inhibition by setting is: (at 20 µM) 66.5% (inactive); under setting [1], 40.8%. The matching figures for `O=C(O)c1cc(-c2ccco2)nn1-c1ccc(Cl)cc1`: 72.4% (inactive) and 4.8%. Regarding `O=C(CCCN1C(=O)/C(=C/c2ccco2)SC1=S)Nc1cccc(C(=O)O)c1`, the inhibition (at 20 µM) was 59.9% (inactive) and the inhibition under setting [1] was 12.3%.

In the case of `COc1cc(C(=O)NC(C)CCc2ccccc2)cc(OC)c1OC` (stereo not given), the inhibition (at 20 µM) was -1.1% (inactive). Same read-out and setting: with `CN(C)c1ncnc(N(C)C)c1[N+](=O)[O-]` the figure was -2.4% (inactive).

Turning to `Cc1oc2cc([N+](=O)[O-])c(O)c([N+](=O)[O-])c2c1C(=O)c1ccc(Cl)cc1`, for the setting “at 20 µM”, the inhibition was 19.8% (inactive). Still for that read-out and setting: with `COc1ccc(-n2c(C)cc(/C=C3\SC(=S)NC3=O)c2C)cc1` the figure was 32.3% (inactive). On the same count and under the same terms, the result for `Cc1oc(-c2cc(F)ccc2F)nc1CN1CCN(C)C(=O)[C@@H]1C` reads 1.3% (inactive); that for `CCOc1cc(/C=C2/C(=O)ON=C2C)ccc1O`, 33.7% (inactive); that for `COc1cc(/C=C2\SC(=O)NC2=O)ccc1Oc1ccc([N+](=O)[O-])cc1[N+](=O)[O-]`, 63% (active).
